# Structures can show the parent of a compound that is named as a salt.
# Legend:
# [1] = tested on: Vero E6 infected with SARS-CoV-2; experiment: morphology score (similarity to uninfected cells); higher = more like uninfected cells; settings: 24 h
# [2] = tested on: Vero E6 infected with SARS-CoV-2; experiment: SARS-CoV-2 infection rate relative to infected DMSO; higher = more infection, active = 60 or less; settings: 24 h
SMILES,morphology score [1],SARS-CoV-2 infection rate [2]
Clc1ccc(C2=CCC[C@H]3CC[C@@H]2N3)cn1 (10 µM),-0.0924,110% (inactive)
CC(=O)O[C@]1(C(C)=O)CC[C@H]2[C@@H]3C[C@H](C)C4=CC(=O)CC[C@]4(C)[C@H]3CC[C@@]21C [medroxyprogesterone-acetate] (10 µM),0.153,105% (inactive)
CC1(C)O[C@H]2CC(=O)OC[C@]23[C@H]2CC[C@@]4(C)[C@H](c5ccoc5)OC(=O)[C@H]5O[C@]54[C@]2(C)C(=O)C[C@@H]13 [limonin] (10 µM),0.289,103% (inactive)
NCC(=O)N1C[C@H](NC(=O)c2ccccc2)C[C@H]1C(=O)O [danegaptide] (10 µM),0.0415,105% (inactive)
CN1CCN(CCCN2c3ccccc3Sc3ccc(C(F)(F)F)cc32)CC1 [trifluoperazine] (0.833333 µM),0.156,96.5% (inactive)
Nc1ccc(C(=O)Oc2ccccc2)c(O)c1 [phenyl-aminosalicylate] (10 µM),0.0987,104% (inactive)
N=c1ccn2c(n1)O[C@H]1[C@H](O)[C@@H](CO)O[C@H]12 [Cyclocytidine HCl] (0.833333 µM),-0.127,114% (inactive)
Cc1cn([C@H]2O[C@@H](CO)[C@H](O)[C@H]2F)c(=O)[nH]c1=O [clevudine] (10 µM),-0.0291,107% (inactive)
Nc1ccc(S(=O)(=O)Nc2cnc3ccccc3n2)cc1 [sulfaquinoxaline] (10 µM),0.114,104% (inactive)
C[C@@H](C(=O)O)c1ccc(-c2ccccc2)c(F)c1 (racemic) [flurbiprofen-(+/-)] (10 µM),0.232,107% (inactive)
CO[C@H]1CC[C@H](N(c2cc(C3=CCCCC3)sc2C(=O)O)C(=O)[C@H]2CC[C@H](C)CC2)CC1 (10 µM),0.155,83% (inactive)
Nc1nonc1/C(=N/O)Nc1ccc(F)c(Cl)c1 (10 µM),0.043,112% (inactive)
COC(=O)c1ccc2c(c1)NC(=O)/C2=C(\Nc1ccc(N(C)C(=O)CN2CCN(C)CC2)cc1)c1ccccc1 [nintedanib] (10 µM),-0.0524,108% (inactive)
Nc1ncnc2c1ncn2[C@@H]1O[C@H](COP(=O)(O)OP(=O)(O)OP(=O)(O)O)[C@@H](O)[C@H]1O (10 µM),-0.0072,99.5% (inactive)
CCCc1nn(C)c2c(=O)[nH]c(-c3cc(S(=O)(=O)N4CCN(C)CC4)ccc3OCC)nc12 [sildenafil] (10 µM),0.056,109% (inactive)
Cc1cc(-c2ccc(/N=N/c3ccc4c(S(=O)(=O)O)cc(S(=O)(=O)O)c(N)c4c3O)c(C)c2)ccc1/N=N/c1ccc2c(S(=O)(=O)O)cc(S(=O)(=O)O)c(N)c2c1O [evans-blue] (0.833333 µM),-0.0473,110% (inactive)
O=C(O)CNC(=O)c1nc(Cl)c2ccccc2c1O (10 µM),0.17,102% (inactive)
COC(=O)C1=C(C)NC(C)=C(C(=O)NCCCN2CCC(c3ccccc3)(c3ccccc3)CC2)C1c1ccc([N+](=O)[O-])cc1 (stereo not given) (0.833333 µM),0.212,98.5% (inactive)
c1nc(CC2CCNCC2)c[nH]1 [immepip] (10 µM),0.0471,101% (inactive)
CN(C)CCCSC(=N)N [dimaprit] (10 µM),0.245,94.5% (inactive)

SMILES,morphology score [1],SARS-CoV-2 infection rate [2]
O=C(NC[C@H](O)CO)c1ccncc1Nc1ccc(I)cc1F (0.833333 µM),-0.139,114% (inactive)
O=C(Nc1ncc(SCCN2CCCC2)s1)[C@]1(c2ccc(S(=O)(=O)C3CC3)cc2)C[C@H]1C1CCCCC1 (10 µM),0.767,17% (active)
CNC(=O)c1ccc2cc([C@@]3(O)CCn4cncc43)ccc2c1 [orteronel] (10 µM),0.0827,106% (inactive)
CC(C)Cc1ccc(C(C)C(=O)O)cc1 (stereo not given) [ibuprofen] (10 µM),0.0447,108% (inactive)
CC(C)NCC(O)COc1ccc(COCCOC(C)C)cc1 (stereo not given) [bisoprolol] (10 µM),-0.0255,106% (inactive)
COc1cn(-c2ccc(-n3cccn3)cc2F)nc(-c2ccnn2-c2ccccc2)c1=O (10 µM),0.0337,112% (inactive)
Oc1ccc(OCc2ccccc2)cc1 [monobenzone] (10 µM),-0.207,119% (inactive)
C=CC(=O)N1CCN(C(=O)CNc2cc(I)c(Cl)cc2O)CC1 [K-Ras(G12C)-inhibitor-12] (10 µM),-0.138,111% (inactive)
CC1(C)CC(O)CC(C)(C)N1[O] [tempol] (10 µM),0.209,97% (inactive)
CCN(C)C(=O)Oc1cccc([C@H](C)N(C)C)c1 [rivastigmine] (10 µM),0.136,101% (inactive)
C[C@](N)(Cc1ccc(O)cc1)C(=O)O [metirosine] (10 µM),-0.111,112% (inactive)
Oc1ccc2c3c1O[C@H]1c4[nH]c5ccccc5c4C[C@@]4(O)[C@@H](C2)N(CC2CC2)CC[C@]314 [naltrindole] (10 µM),-0.0968,106% (inactive)
CCNC(=O)[C@H]1O[C@@H](n2cnc3c(N)ncnc32)[C@H](O)[C@@H]1O (10 µM),0.184,92% (inactive)
O=C(Nc1nc2ccc(NC(=O)C34CC5CC(CC(C5)C3)C4)cc2s1)c1ccccc1 (0.833333 µM),-0.0802,105% (inactive)
N=C(N)c1ccc(OCCCCCOc2ccc(C(=N)N)cc2)cc1 [pentamidine] (10 µM),0.104,109% (inactive)
CCCCN1CCCC1CNC(=O)c1cc(C#N)c2ccccc2c1OC (stereo not given) [nafadotride] (10 µM),0.327,89% (inactive)
CN(C)CCCCSC(=N)N (10 µM),0.0735,100% (inactive)
Nc1ccc(S(N)(=O)=O)cc1 [sulfanilamide] (10 µM),0.0892,103% (inactive)
FC(F)(F)c1cc(CO[C@H]2CCCN[C@H]2c2ccccc2)cc(C(F)(F)F)c1 (10 µM),0.777,16% (active)
Cc1ncc(COP(=O)([O-])[O-])c(CN(CCN(CC(=O)O)Cc2c(COP(=O)([O-])O)cnc(C)c2O)CC(=O)O)c1O.[Mn].[Na+].[Na+].[Na+] [Mangafodipir (trisodium)] (10 µM),-0.000637,120% (inactive)

SMILES,morphology score [1],SARS-CoV-2 infection rate [2]
CC1Nc2ccc(Cl)cc2S(=O)(=O)N1 (stereo not given) (10 µM),0.135,100% (inactive)
COC(=O)c1ccc(O)cc1 [methylparaben] (10 µM),-0.112,114% (inactive)
COc1ccc(NC(=O)c2ccc(C(=N)N(C)C)cc2)c(C(=O)Nc2ccc(Cl)cn2)c1 [betrixaban] (10 µM),0.0893,91% (inactive)
O=C(O)c1cc(=O)c2ccccc2o1 [chromocarb] (10 µM),-0.133,106% (inactive)
CN1[C@@H]2CC[C@H]1C[C@@H](OC(=O)N1Cc3ccccc3NC1=O)C2 (10 µM),0.0635,108% (inactive)
NCCc1cc[nH]n1 [betazole] (10 µM),-0.0835,105% (inactive)
C[C@@H](c1nc(-c2ccc(C#N)cc2)cs1)[C@](O)(Cn1cncn1)c1cc(F)ccc1F [isavuconazole] (10 µM),-0.116,113% (inactive)
Fc1ccc(CNc2ncnc3ccc(F)cc23)cc1 [spautin-1] (10 µM),-0.0451,117% (inactive)
O=C(O)c1ccccc1NCCc1ccccc1 [tromaril] (10 µM),-0.0774,105% (inactive)
CCCCC(CC)CNC(=N)NC(=N)NCCCCCCNC(=N)NC(=N)NCC(CC)CCCC (stereo not given) [alexidine] (0.833333 µM),-0.0694,104% (inactive)
N=C(NCCCCCCNC(=N)NC(=N)Nc1ccc(Cl)cc1)NC(=N)Nc1ccc(Cl)cc1 [chlorhexidine] (0.833333 µM),0.277,58% (active)
CC(=O)O[C@H]1C[C@H](O[C@H]2[C@@H](O)C[C@H](O[C@H]3[C@@H](O)C[C@H](O[C@H]4CC[C@@]5(C)[C@H](CC[C@@H]6[C@@H]5C[C@@H](O)[C@]5(C)[C@@H](C7=CC(=O)OC7)CC[C@]65O)C4)O[C@@H]3C)O[C@@H]2C)O[C@H](C)[C@H]1O[C@@H]1O[C@H](CO)[C@@H](O)[C@H](O)[C@H]1O [lanatoside-C] (0.833333 µM),-0.0895,102% (inactive)
CCN(CC)CCCC(C)Nc1c2ccc(Cl)cc2nc2ccc(OC)cc12 (stereo not given) [mepacrine] (0.833333 µM),0.481,55.5% (active)
Cc1[nH]c2ccccc2c1CCNCc1ccc(/C=C/C(=O)NO)cc1 [panobinostat] (0.833333 µM),-0.0995,105% (inactive)
CC[C@H](CO)Nc1nc(Nc2cccc(-c3ccccn3)c2)c2ncn(C(C)C)c2n1 (10 µM),-0.214,116% (inactive)
Nc1nc2c(ncn2COC(CO)CO)c(=O)[nH]1 [ganciclovir] (10 µM),0.108,97% (inactive)
CCN(CC)S(=O)(=O)c1ccc(C(=O)O)cc1 [etebenecid] (10 µM),0.125,105% (inactive)
Cc1c(C(=O)NCCCO)cnn1-c1nc(-c2cccc(C(F)(F)F)c2)cs1 (10 µM),0.107,97.5% (inactive)
COc1ccccc1N1CCN(CCCCNC(=O)c2ccc3ccccc3c2)CC1 (10 µM),-0.00528,94.5% (inactive)
COc1ncc(-c2ccc3c(Nc4cc(Oc5cc(F)cc(F)c5)cc(C(=O)O)c4)c(S(=O)(=O)NC4CC4)cnc3c2)c(OC)n1 (10 µM),-0.00104,109% (inactive)
